Source: PubChem BioAssay (NCATS)
Several values for one entry are separate records, joined by “and”; a condition that tells them apart may be missing. Equal entries are not always repeated. Inconclusive results are not listed. Activity calls are given as the source filed them. Calls come from the whole dose curve; as a rule, active = well fitted curve in the direction sought with a large enough effect; inconclusive = small, poorly fitted or top-dose-only effect, or another doubt; inactive = no such curve, though single readings can be large; an effect the other way counts as inactive or inconclusive.

Legend:
[1] = test system: CRL-7250; experiment: Cytotoxic Profiling of Annotated Libraries Using Quantitative High-Throughput Screening (AID 1296008); settings: Five cell lines viability, CellTiter-Glo ATP luminescence, 48-72 h; max response: active compounds read low; note: nearly all actives have a fitted effect of over 60% in size; note: potency is the fitted concentration of half-maximal effect; for max response: % is set by controls: 0 for no effect and ±100 for the full control effect
Outline: (§1)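 Cytotoxicity was measured as CellTiter-Glo ATP luminescence, read after 10 min at room temperature. Compound treatment of the cells lasted 48 or 72 hr at 37 degrees Celsius in a qHTS format.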

[2] = test system: HEK293; experiment: as above; settings: Five cell lines viability, CellTiter-Glo ATP luminescence, 48-72 h; max response: active compounds read low
Outline: as §1

[3] = test system: NIH3T3; experiment: as above; settings: Five cell lines viability, CellTiter-Glo ATP luminescence, 48-72 h; max response: active compounds read low
Outline: as §1

[4] = test system: MCC-26; experiment: qHTS assay to identify novel small-molecules to repurpose for Merkel cell carcinoma treatment (AID 1296009); settings: MCC and control cell lines, CellTiter-Glo viability, 72 h; series mostly up to 46 µM; note: nearly all actives have a fitted effect of over 60% in size; note: potency is the fitted concentration of half-maximal effect
Outline: (§2)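 After compound transfer in DMSO, plates were kept 72 hr at 37 degree celsius. Luminescent ATP signal from CellTiter-Glo served as viability measure, normalized against DMSO and no-cell controls.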

[5] = test system: MKL-1; experiment: as above; settings: MCC and control cell lines, CellTiter-Glo viability, 72 h; series mostly up to 46 µM
Outline: as §2

[6] = test system: MKL-2; experiment: as above; settings: MCC and control cell lines, CellTiter-Glo viability, 72 h; series mostly up to 46 µM
Outline: as §2

[7] = test system: UISO; experiment: as above; settings: MCC and control cell lines, CellTiter-Glo viability, 72 h; series mostly up to 46 µM
Outline: as §2

[8] = test system: WaGa; experiment: as above; settings: MCC and control cell lines, CellTiter-Glo viability, 72 h; series mostly up to 46 µM
Outline: as §2

[9] = test system: HaCat; experiment: Cytotoxic Profiling of Annotated Libraries Using Quantitative High-Throughput Screening (AID 1296008); settings: Five cell lines viability, CellTiter-Glo ATP luminescence, 48-72 h; max response: active compounds read low; note: nearly all actives have a fitted effect of over 60% in size; note: potency is the fitted concentration of half-maximal effect; for max response: % is set by controls: 0 for no effect and ±100 for the full control effect
Outline: as §1

[10] = test system: KB-3-1; experiment: as above; settings: Five cell lines viability, CellTiter-Glo ATP luminescence, 48-72 h; max response: active compounds read low
Outline: as §1

[11] = test system: HACAT; experiment: qHTS assay to identify novel small-molecules to repurpose for Merkel cell carcinoma treatment (AID 1296009); settings: MCC and control cell lines, CellTiter-Glo viability, 72 h; at 44.8 µM (top of the series) unless noted; note: nearly all actives have a fitted effect of over 60% in size; note: potency is the fitted concentration of half-maximal effect
Outline: as §2

[12] = test system: MCC-13; experiment: as above; settings: MCC and control cell lines, CellTiter-Glo viability, 72 h; series mostly up to 46 µM
Outline: as §2

[13] = test system: C33A; experiment: Primary qHTS to identify gynecologic anti-cancer compounds using libraries of approved drugs and bioactive compounds (AID 1345084); settings: Gynecologic cancer cell panel viability, ATPlite luminescence, 48 h; series mostly up to 57.5 µM; note: nearly all actives have a fitted effect of over 55% in size; note: potency is the fitted concentration of half-maximal effect
Outline: (§3)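 Five-point cytotoxicity, 48 h drug exposure at 37 C, 5% CO2, on cells seeded 16 h beforehand. ATP content read by ATPlite luminescence.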

[14] = test system: CAOV3; experiment: as above; settings: Gynecologic cancer cell panel viability, ATPlite luminescence, 48 h; series mostly up to 57.5 µM
Outline: as §3

[15] = test system: NIH3T3; experiment: qHTS assay to identify novel small-molecules to repurpose for Merkel cell carcinoma treatment (AID 1296009); settings: MCC and control cell lines, CellTiter-Glo viability, 72 h; at 44.8 µM (top of the series) unless noted; note: nearly all actives have a fitted effect of over 60% in size; note: potency is the fitted concentration of half-maximal effect
Outline: as §2

[16] = test system: TAB113; experiment: qHTS profiling for inhibitors of Plasmodium falciparum proliferation (AID 504749); settings: P. falciparum in erythrocytes, SYBR Green DNA, 72 h; series mostly up to 28.7 µM
Outline: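 Three-day growth assay of blood-stage parasites in erythrocytes (0.3% parasitemia, 2.5% hematocrit) at 37 C, 5% CO2, quantified by SYBR Green DNA staining after overnight detergent lysis.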

NS(=O)(=O)c1cccc2c1C(=O)c1cccc(O)c1C2=O
active: Potency [1] 0.526 µM | Potency [2] 16.6 µM | Potency [3] 0.935 µM | Potency [4] 0.833 µM | Potency [5] 0.132 µM | Potency [6] 0.264 µM | Potency [7] 0.662 µM | Potency [8] 0.132 µM

N[C@@]1(C(=O)O)CS(=O)(=O)[C@H]2[C@H](C(=O)O)[C@H]21
inactive: max response [1] -30.1% | outcome [9] | max response [10] -18.8% | max response [3] -12.5% | outcome [11] | Potency [12] | Potency [4] | Potency [5] | Potency [6] | Potency [7] | Potency [8]

NC(=O)c1cccc(-c2cc(Nc3ccc(OC(F)(F)F)cc3)ncn2)c1
inactive: max response [1] -7.69% and -0.175% | outcome [9] | max response [10] -13.5% | max response [3] 0.478% and -10.9% | outcome [11] | Potency [12] | Potency [5] | Potency [13] | Potency [14]

CC1(C)S[C@H]2[C@H](NC(=O)[C@@H](N)c3ccc(O)cc3)C(=O)N2[C@@H]1C(=O)O
inactive: outcome [1] | outcome [9] | outcome [10] | max response [3] 4.61% | outcome [11] | Potency [12] | Potency [4] | Potency [7]
active: Potency [6] 4.18 µM | Potency [8] 2.64 µM

CCn1c(C(=O)N(C2CC2)C2CC2)cc2c3c(ncn3C)c(Nc3cc(C)n(C)n3)nc21
inactive: max response [1] 3.88% and -9.32% | max response [9] 2.37% and -28.6% | max response [10] 3.91% and 9.29% | Potency [12] | Potency [4] | Potency [5] | Potency [6] | Potency [7] | Potency [8] | Potency [13] | Potency [14]
active: Potency [3] 23.5 µM

COc1ccc(-c2coc3cc(O)cc(O)c3c2=O)cc1
inactive: max response [1] 1.69% | max response [9] 1.1% | outcome [10] | outcome [3] | Potency [12] | Potency [5] | Potency [6] | outcome [15] | Potency [7] | Potency [8]

COC(=O)N[C@H](C(=O)N1CCC[C@@H]1c1ncc(-c2ccc(-c3ccc(-c4cnc([C@@H]5CCCN5C(=O)[C@@H](NC(=O)OC)C(C)C)[nH]4)cc3)cc2)[nH]1)C(C)C
inactive: outcome [1] | outcome [9] | max response [10] 1.64% | max response [3] 2.81% | outcome [11] | Potency [12] | Potency [4] | Potency [5] | Potency [6] | Potency [7] | Potency [8]

COc1ccc(Cc2ccc(NC(N)=O)cc2)cc1-c1cccc(Cl)c1
inactive: max response [1] 2.51% | max response [2] -15.8% | max response [10] -9.2% | max response [3] -1.6% | Potency [12] | Potency [4] | Potency [5] | Potency [6] | Potency [7] | Potency [8] | Potency [13] | Potency [14]

CC(C)(C(=O)NCC(F)(F)C(F)(F)F)C(=O)N[C@@H]1C(=O)Nc2ccccc2-c2ccccc21
inactive: max response [1] -11.4% | max response [9] -2.21% | outcome [10] | outcome [3] | Potency [12] | Potency [4] | outcome [15]

CCCCC1C(=O)N(c2ccccc2)N(c2ccccc2)C1=O
inactive: Potency [16] | max response [1] -3.59% | max response [9] -4.56% | max response [10] 0.189% and 30.8% | max response [3] -4.9% | Potency [12] | Potency [4] | Potency [5] | Potency [6] | Potency [7] | Potency [8] | Potency [13] | Potency [14]

NC(=O)[C@@H](CCC(F)(F)F)N(Cc1ccc(-c2ncon2)cc1F)S(=O)(=O)c1ccc(Cl)cc1
inactive: max response [1] -21.3% | max response [9] -0.733% | max response [10] -20.8% | max response [3] -26.9% | Potency [12] | Potency [4] | Potency [5] | Potency [6] | Potency [7] | Potency [8]

O=C(NCc1ccncc1)C12C[C@H]3C[C@@H](C1)CC(c1ccc(Cl)cc1)(C3)C2
active: Potency [2] 10.5 µM
inactive: max response [1] -10.8% | Potency [12] | Potency [4] | Potency [6]

O=C(O)C=Cc1ccc(O)c(O)c1
inactive: max response [1] -10.7% | max response [9] -23.4% | max response [10] 6.69% | max response [3] -24.2%

CN(C)CCC=C1c2ccccc2COc2ccc(CC(=O)O)cc21
inactive: outcome [1] | outcome [9] | outcome [10] | outcome [3] | outcome [11] | Potency [12] | Potency [5] | Potency [6] | outcome [15] | Potency [7] | Potency [8]

C=C1C(=O)[C@@]23C(CC[C@@H]1[C@H]2O)[C@@]12CO[C@]3(O)[C@@H](O)[C@@H]1C(C)(C)CC[C@@H]2O (some centres not stated)
active: Potency [1] 18.4 µM | Potency [2] 13.2 µM and 8.2 µM | Potency [3] 18.7 µM | Potency [12] 16.6 µM | Potency [5] 1.18 µM | Potency [6] 0.935 µM | Potency [7] 14.8 µM | Potency [8] 0.833 µM | Potency [13] 28.2 µM
